This is part of a sample that, as a whole, favours compounds with a hit. Of some 83,000 tested, about 20% had one in any assay.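 48-hour exposure, single concentration, 96-well plates; percent growth endpoint where 0 means no net growth. Active: below 10.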 Active and inactive are the calls of the source.
How the values were obtained:
Test in all cases: NCI-60 one-dose screen, 48 h (100 = growth as untreated, 0 = no growth, -100 = all killed)
OVCAR-8 ovarian = details: 10 µM unless noted
OVCAR-5 ovarian = details: 10 µM unless noted
OVCAR-4 ovarian = details: 10 µM unless noted
SK-OV-3 ovarian = details: 10 µM unless noted
IGROV1 ovarian = details: 10 µM unless noted
OVCAR-3 ovarian = details: 10 µM unless noted
HS 578T breast = details: 10 µM
NCI/ADR-RES ovarian = details: 10 µM unless noted
T-47D breast = details: 10 µM unless noted
MDA-MB-435 melanoma = details: 10 µM unless noted
SW-620 colon = details: 10 µM unless noted
MCF7 breast = details: 10 µM unless noted
HCT-116 colon = details: 10 µM unless noted
HCC-2998 colon = details: 10 µM unless noted
KM12 colon = details: 10 µM unless noted
RPMI-8226 leukemia = details: 10 µM unless noted
BT-549 breast = details: 10 µM unless noted

Measured: growth

COc1cccc(OCC(O)CN2CCN(c3ccccc3)CC2)c1 (configuration not stated)
inactive: OVCAR-8 ovarian 103% | OVCAR-5 ovarian 105% | OVCAR-4 ovarian 97.4% | SK-OV-3 ovarian 106% | IGROV1 ovarian 107% | OVCAR-3 ovarian 112% | HS 578T breast 117% | NCI/ADR-RES ovarian 100% | T-47D breast 100% | MDA-MB-435 melanoma 121% | SW-620 colon 112% | MCF7 breast 108% | HCT-116 colon 112% | HCC-2998 colon 106% | KM12 colon 112%

CCCC(CCC)NCC(O)c1cc(-c2ccc(C(F)(F)F)cc2)nc(C(F)(F)F)c1 (configuration not stated)
inactive: SK-OV-3 ovarian 52.3% | BT-549 breast 48.2%
active: RPMI-8226 leukemia -37.7% | OVCAR-8 ovarian -62.8% | OVCAR-5 ovarian -37.9% | IGROV1 ovarian -22.9% | OVCAR-3 ovarian -83.1% | HS 578T breast -45.5% | NCI/ADR-RES ovarian -53.9% | T-47D breast -80.5% | MDA-MB-435 melanoma -48.1% | SW-620 colon -56.6% | MCF7 breast -85.1% | HCT-116 colon -70.8% | KM12 colon -85.4%

O=C(O)Cn1ccc2ccccc21
inactive: OVCAR-8 ovarian 92.6% | OVCAR-5 ovarian 100% | OVCAR-4 ovarian 97.8% | SK-OV-3 ovarian 134% | OVCAR-3 ovarian 104% | HS 578T breast 108% | NCI/ADR-RES ovarian 103% | T-47D breast 135% | MDA-MB-435 melanoma 108% | SW-620 colon 99.1% | MCF7 breast 96.4% | HCT-116 colon 96.9% | HCC-2998 colon 104% | KM12 colon 109%
active: IGROV1 ovarian -6.06%

O=C(O)c1cn(-c2ccccc2)nc1-c1ccc(O)cc1
inactive: RPMI-8226 leukemia 96.7% | OVCAR-8 ovarian 90.8% | OVCAR-5 ovarian 101% | OVCAR-4 ovarian 92.2% | SK-OV-3 ovarian 92.4% | IGROV1 ovarian 111% | HS 578T breast 94.2% | NCI/ADR-RES ovarian 101% | T-47D breast 101% | BT-549 breast 99.3% | MDA-MB-435 melanoma 103% | SW-620 colon 98.5% | MCF7 breast 88.7% | HCT-116 colon 96.4% | HCC-2998 colon 95.5%

Cc1nc([C@H]2CC[C@H]3[C@@H]4CCC5=CC(=O)CC[C@]5(C)[C@H]4CC[C@]23C)cs1
inactive: OVCAR-8 ovarian 47.9% | OVCAR-5 ovarian 91.4% | OVCAR-4 ovarian 27.4% | SK-OV-3 ovarian 85.3% | IGROV1 ovarian 109% | OVCAR-3 ovarian 95.9% | HS 578T breast 104% | NCI/ADR-RES ovarian 43.7% | T-47D breast 42% | MDA-MB-435 melanoma 66.8% | SW-620 colon 73.3% | MCF7 breast 55.2% | HCT-116 colon 28.3% | HCC-2998 colon 61.1% | KM12 colon 65.9%

CO[C@@]12[C@@H]3NC3CN1C1=C(C(=O)C(N)=C(C)C1=O)[C@@H]2COC(N)=O (some centres not stated)
inactive: OVCAR-8 ovarian 15.8% | OVCAR-5 ovarian 45.7% | IGROV1 ovarian 33.1% | HS 578T breast 70.9% | NCI/ADR-RES ovarian 51.4% | T-47D breast 40.8% | BT-549 breast 28.6% | MDA-MB-435 melanoma 34.9% | SW-620 colon 10.4%
active: SK-OV-3 ovarian 5.63% | MCF7 breast 6.55% | HCT-116 colon 6.78% | HCC-2998 colon -44.8%

CC(OC(=O)Nc1cccc(Cl)c1)C(=O)O (configuration not stated)
inactive: OVCAR-8 ovarian 95.3% | OVCAR-5 ovarian 89.1% | OVCAR-4 ovarian 98.6% | SK-OV-3 ovarian 99.1% | IGROV1 ovarian 104% | OVCAR-3 ovarian 96.3% | HS 578T breast 96.4% | NCI/ADR-RES ovarian 96.8% | T-47D breast 93.2% | BT-549 breast 113% | MDA-MB-435 melanoma 82.8% | SW-620 colon 99.5% | MCF7 breast 99.7% | HCT-116 colon 97.2% | HCC-2998 colon 99.8% | KM12 colon 101%

NC(N)=N/N=C/c1ccccc1
inactive: RPMI-8226 leukemia 89.1% | OVCAR-8 ovarian 99.5% | OVCAR-5 ovarian 93.2% | SK-OV-3 ovarian 101% | IGROV1 ovarian 108% | OVCAR-3 ovarian 99.5% | HS 578T breast 101% | NCI/ADR-RES ovarian 104% | T-47D breast 94% | BT-549 breast 102% | MDA-MB-435 melanoma 93.6% | SW-620 colon 104% | MCF7 breast 93% | HCT-116 colon 92.8% | HCC-2998 colon 98.1% | KM12 colon 103%

O=C(C(=O)c1cccnc1)c1cccnc1
inactive: OVCAR-8 ovarian 82.6% | OVCAR-5 ovarian 100% | SK-OV-3 ovarian 136% | IGROV1 ovarian 31% | OVCAR-3 ovarian 87.7% | HS 578T breast 99% | NCI/ADR-RES ovarian 97.5% | T-47D breast 170% | MDA-MB-435 melanoma 119% | SW-620 colon 103% | MCF7 breast 97.5% | HCT-116 colon 99.8% | HCC-2998 colon 99.1% | KM12 colon 108%

CCOc1c(C#N)c2c(N)ncnc2n1C1OC(CO)C(O)C1O (configuration not stated)
inactive: OVCAR-8 ovarian 89.6% | OVCAR-5 ovarian 83.6% | OVCAR-4 ovarian 56.1% | SK-OV-3 ovarian 52.9% | HS 578T breast 50.9% | NCI/ADR-RES ovarian 62.4% | T-47D breast 15.4% | MDA-MB-435 melanoma 18.1% | HCC-2998 colon 84.1% | KM12 colon 10.6%
active: IGROV1 ovarian -57.7% | OVCAR-3 ovarian -41.4% | SW-620 colon 4.66% | MCF7 breast -3.56% | HCT-116 colon 3.41%

Cc1cc(C#Cc2ccccc2)ccc1-n1c(/C=C/c2ccc(F)cc2)nc2ccccc2c1=O
inactive: RPMI-8226 leukemia 25.6% | OVCAR-8 ovarian 90.6% | OVCAR-5 ovarian 106% | OVCAR-4 ovarian 57.6% | SK-OV-3 ovarian 89.9% | IGROV1 ovarian 95.2% | HS 578T breast 93.3% | NCI/ADR-RES ovarian 83.3% | T-47D breast 41% | BT-549 breast 90.4% | MDA-MB-435 melanoma 66.9% | SW-620 colon 47.8% | MCF7 breast 38.8% | HCT-116 colon 46% | HCC-2998 colon 86.6% | KM12 colon 62.5%

O=C(NCCNC(=O)c1cc(S(=O)(=O)NCCc2ccccc2)c(O)c(O)c1O)c1cc(S(=O)(=O)NCCc2ccccc2)c(O)c(O)c1O
inactive: RPMI-8226 leukemia 79.5% | OVCAR-8 ovarian 40.2% | OVCAR-5 ovarian 82.3% | SK-OV-3 ovarian 33.1% | IGROV1 ovarian 31.5% | OVCAR-3 ovarian 19.7% | HS 578T breast 52.2% | NCI/ADR-RES ovarian 76.1% | T-47D breast 84.1% | BT-549 breast 48.8% | MDA-MB-435 melanoma 35.2% | SW-620 colon 54.7% | MCF7 breast 34.9% | HCT-116 colon 33.5% | HCC-2998 colon 38.6% | KM12 colon 34.1%

CCCCCCCCCCCCCCCC1=NCC[N+]1(CCO)CCO
inactive: OVCAR-8 ovarian 37% | OVCAR-5 ovarian 43.1% | OVCAR-4 ovarian 61.4% | SK-OV-3 ovarian 95.1% | OVCAR-3 ovarian 86.6% | HS 578T breast 75.2% | NCI/ADR-RES ovarian 71.1% | T-47D breast 78.8% | BT-549 breast 79.6% | MDA-MB-435 melanoma 30.7% | SW-620 colon 57.6% | MCF7 breast 50.5% | HCT-116 colon 12.1% | HCC-2998 colon 82.5%
active: IGROV1 ovarian -16%

CCN(CC)Cc1cc(Nc2ccnc3cc(Cl)ccc23)cc(-c2ccc(Cl)cc2)c1O
active: RPMI-8226 leukemia 6% | OVCAR-8 ovarian 9.58% | IGROV1 ovarian -6.07% | OVCAR-3 ovarian -44.1% | HS 578T breast -33.5%
inactive: OVCAR-5 ovarian 54.2% | SK-OV-3 ovarian 48.1% | NCI/ADR-RES ovarian 19.9% | T-47D breast 50.9% | BT-549 breast 25.4% | MDA-MB-435 melanoma 35.4% | SW-620 colon 12.3% | MCF7 breast 14.8% | HCT-116 colon 43.4% | HCC-2998 colon 64.3% | KM12 colon 34.5%

CCCCCNCCCCCNc1cc(OC)cc2cccnc12
inactive: OVCAR-8 ovarian 101% | OVCAR-5 ovarian 87.2% | OVCAR-4 ovarian 37.1% | SK-OV-3 ovarian 91.2% | IGROV1 ovarian 98.3% | OVCAR-3 ovarian 75.6% | HS 578T breast 102% | NCI/ADR-RES ovarian 88.6% | T-47D breast 68.1% | BT-549 breast 69.2% | MDA-MB-435 melanoma 103% | SW-620 colon 90.9% | MCF7 breast 50.6% | HCT-116 colon 63.5% | HCC-2998 colon 93.4% | KM12 colon 103%

NC(=S)N/N=C(/c1cccs1)C1CC1
inactive: RPMI-8226 leukemia 63.2% | OVCAR-8 ovarian 67.7% | OVCAR-5 ovarian 90.9% | OVCAR-4 ovarian 82.8% | SK-OV-3 ovarian 103% | IGROV1 ovarian 53.5% | OVCAR-3 ovarian 51.5% | T-47D breast 20.6% | BT-549 breast 97.8% | MDA-MB-435 melanoma 87.4% | SW-620 colon 71.6% | MCF7 breast 22.5% | HCC-2998 colon 96.9% | KM12 colon 105%
active: HCT-116 colon 7.8%

CC(=O)OC1Oc2cc(C)c(C)cc2-c2oc(=O)c(-c3ccc(F)cc3)cc21 (configuration not stated)
inactive: OVCAR-8 ovarian 81.9% | OVCAR-5 ovarian 86.2% | SK-OV-3 ovarian 79.1% | IGROV1 ovarian 54.4% | HS 578T breast 60.5% | NCI/ADR-RES ovarian 28.5% | T-47D breast 52.5% | BT-549 breast 89.3% | SW-620 colon 26.7% | MCF7 breast 38.3% | HCT-116 colon 32.2% | HCC-2998 colon 56.7% | KM12 colon 23.7%
active: MDA-MB-435 melanoma -7.18%

CCCCCCCCCCCCCC(=S)NCCCC[C@H](NC(=O)OCc1ccccc1)C(=O)Nc1ccccc1
inactive: RPMI-8226 leukemia 32% | OVCAR-8 ovarian 40.3% | OVCAR-5 ovarian 89.5% | SK-OV-3 ovarian 78.2% | IGROV1 ovarian 54% | OVCAR-3 ovarian 22.1% | HS 578T breast 61.1% | NCI/ADR-RES ovarian 34.8% | T-47D breast 43.5% | BT-549 breast 107% | MDA-MB-435 melanoma 51.4% | SW-620 colon 32.7% | MCF7 breast 42.4% | HCT-116 colon 25% | KM12 colon 25.9%

Source: PubChem BioAssay (NCI)
